Screening results as filed in PubChem.
Shiga inhibitor = Shiga toxin inhibition. Vero cells, Shiga toxin protein synthesis inhibition reporter. inhibition, % at 38.7 µM. 290,000 tested, 9.2% active. AID 2315; in the data active = inhibition mostly above about 28%, no sharp cut-off; inactive = mostly below about 43%; also: 0% is about no effect
LmPK inhibitor = LmPK (Leishmania mexicana) enzyme inhibition. AID 1721. Q27686. 290,000 tested, 0.37% active. Potency, µM (highest dose often 57.5 µM), for the others: at the top dose activity change, negative = inhibition, actives largely listed as inhibitors. purified LmPK, Kinase-Glo ATP luminescence, 1 h; also: potency is read from the fitted curve at half-maximal effect; % is scaled to controls: 0 for no effect and ±100 for the full control effect
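Screened at intermediate enzyme activity to detect both inhibitors and activators: LmPK at 0.1 nM, with a 0.5 nM enzyme column as activation reference. PEP 0.5 mM, ADP 0.1 mM; ATP detected by luminescence after 1 h.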
RE007 growth inh = less growth of the S. pombe RE007 Vpr strain | S. pombe RE007 Vpr strain, BacTiter-Glo ATP luminescence, 24 h | Potency, µM (doses to about 92.2 µM), without a hit: at the highest dose activity change, negative = less growth, usual class: inhibitors | 360,000 tested, 0.21% active; active = well fitted falling curve with a large enough effect; inconclusive = small, poorly fitted or top-dose-only effect; inactive = no such curve, though single readings can be large or run the other way; also: potency is read from the fitted curve at half-maximal effect; % is scaled to controls: 0 for no effect and ±100 for the full control effect; nearly all actives have a fitted effect of over 50% in size
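Fission yeast RE007 carrying one integrated HIV-1 vpr copy, seeded at OD 0.01 in PMG+AL medium with 23 nL pinned compound. Grown 24 h at 30 degrees; viability read by BacTiter-Glo luminescence after 5 min.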
Cycloheximide cs = counter-screen hit for Shiga toxin inhibitors, cycloheximide; cell reporter, cycloheximide protein synthesis inhibition counterscreen; max response, %; 300,000 tested, 12% active; in the data active = max response mostly above about 13%, no sharp cut-off; inactive = mostly below about 14%; also: read at 38.3 µM for the half of the compounds with a filed dose; 0% is about no effect
FBPA Giardia inh = inhibitors of Giardia lamblia fructose-1,6-bisphosphate aldolase. A8B2U2. purified Giardia FBPA. Potency, µM (doses to about 59.6 µM), for the others: at the highest dose activity, negative = inhibition, actives largely listed as inhibitors. 290,000 tested, 0.71% active; also: potency is read from the fitted curve at half-maximal effect; % is scaled to controls: 0 for no effect and ±100 for the full control effect; nearly all actives have a fitted effect of over 55% in size
Target sequence (A8B2U2 whole entry, looked up): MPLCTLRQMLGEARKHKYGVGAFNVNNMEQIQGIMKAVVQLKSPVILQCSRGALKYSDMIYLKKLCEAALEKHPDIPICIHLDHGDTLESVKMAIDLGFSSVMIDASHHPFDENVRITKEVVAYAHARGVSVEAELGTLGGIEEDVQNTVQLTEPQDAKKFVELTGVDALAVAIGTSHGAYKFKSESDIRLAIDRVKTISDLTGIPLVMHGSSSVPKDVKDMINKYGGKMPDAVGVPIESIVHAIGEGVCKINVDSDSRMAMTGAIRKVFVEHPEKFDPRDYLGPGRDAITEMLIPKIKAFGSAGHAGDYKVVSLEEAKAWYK
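Giardia FBPA (40 nM reagent) was preincubated 10 min at RT with compound (up to 57.5 uM final), then substrate plus GAPDH/TPI/NAD/arsenate coupling system with diaphorase/resazurin was added; resorufin fluorescence (525/598 nm) was read after 20 min.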
Tb PYK inh = inhibitors of Trypanosoma brucei pyruvate kinase | Q57TT1 | 410,000 tested, 0.12% active | TbPYK enzyme, Kinase-Glo Plus ATP luminescence, 45 min | AID 624173 | Potency, µM (top dose mostly 76.8 µM), without a hit: at the highest dose activity, negative = inhibition, actives largely listed as inhibitors; also: potency is read from the fitted curve at half-maximal effect; % is scaled to controls: 0 for no effect and ±100 for the full control effect; nearly all actives have a fitted effect of over 50% in size
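ADP (130 uM final) triggers the TbPYK reaction after compound addition; incubation is 45 min at room temperature. Kinase-Glo Plus is then added and luminescence imaged. Normalized data are fitted to concentration-effect curves.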
Numbers without * were called inactive; ? = inconclusive; . = no result given; + = active, no number. This is one part of a sample in which hits are shown more often than they occur. Unless noted, calls follow the shape of the dose curve; as a rule, active = well fitted curve in the direction sought with a large enough effect; inconclusive = small, poorly fitted or top-dose-only effect, or another doubt; inactive = no such curve, though single readings can be large; an effect the other way counts as inactive or inconclusive.

SMILES | Shiga inhibitor | LmPK inhibitor | RE007 growth inh | Cycloheximide cs | FBPA Giardia inh | Tb PYK inh
O=C(CN1CCN(Cc2ccccc2)CC1)N/N=C/c1ccc(Br)s1 | 11 | 1% | -5% | 7 | 7% | 3%
CC(=O)c1cccc(NC(=O)Cc2noc3ccccc23)c1 | . | . | . | . | . | 0%
CCn1c(SCc2ccccc2C)nc(=O)c2c(C(=O)OC)cc(C3CC3)nc21 | . | . | . | . | . | 4%
Cc1cccc(Cn2cc3c(=O)n(CC(=O)Nc4ccc(C)c(F)c4)nc-3c3cc(F)ccc32)c1 | . | . | . | . | . | -1%
O=C1NC(=Nc2ccccc2)S/C1=C\c1ccccc1 | . | -7% | 2% | 19* | -15% | 2%
O=[N+]([O-])c1ccc(/C=C/C2=NN(c3ccccc3)C(c3ccco3)C2)cc1 (configuration not stated) | 41 | -18% | -17% | 15* | -10% | -11%
CC(C)(CCl)C(=O)Nc1ccc(C(F)(F)F)cc1 | 26 | -2% | -8% | 28* | -8% | 9%
COc1cccc(N2CCN(C(=O)Cn3ncc4c(=O)oc5ccccc5c43)CC2)c1 | . | . | . | . | . | 4%
Cc1occc1C(=O)NCCc1cccc(Cl)c1 | 130* | 8% | -23% | 69* | -8% | -3%
CCOc1cccc(/C=C(/C#N)c2nc3ccccc3[nH]2)c1OCC(=O)O | . | 3% | 8% | 22* | -12% | -9%
Cc1cc(N/N=C2\CC(C)CC(C)(C)C2)nc2ccccc12 (configuration not stated) | 27* | 2% | 6% | 35* | -10% | 1%
COc1ccc(NC(=O)CN2C(=O)C3(SCC(=O)N3c3cccc(OC)c3)c3ccccc32)cc1 (configuration not stated) | . | . | . | . | . | 0%
C/C(=N\Nc1ccc(C(=O)O)cc1)c1ccc(S(=O)(=O)NCc2ccco2)cc1 | 77* | 2% | 19% | 45* | 12% | -12%
CCn1nc(C)c(/C=N/NC(=O)c2c[nH]c3ccccc23)c1C | 40* | -2% | -20% | 50* | -1% | 2%
Cc1ccc(S(=O)(=O)c2nc(S(C)(=O)=O)sc2N2CCC(C)CC2)cc1 | 13 | 1% | 1% | -3 | . | 5%
O=C(CSc1nnnn1-c1ccccc1)c1ccc(O)cc1O | 50 | 2% | 8% | 14* | 8% | 0%
Cc1cc(C(=O)N/N=C2\CC(=O)c3ccccc32)c(C)n1-c1ccccc1 | 65* | -17% | -16% | 35* | -21% | -7%
CN(Cc1ccccc1)C(=O)C(C(=O)c1ccc(F)cc1)n1cc(Cl)ccc1=O (configuration not stated) | 48* | 3% | 1% | 41* | -6% | -1%
NC(=O)c1ccccc1OCc1nnc(-c2ccccc2Br)o1 | 65* | -5% | -4% | 19 | 4% | -3%
CC(C)(C)c1ccc(NC(=O)Nc2ccc(OCC(=O)N3CCOCC3)cc2)cc1 | 93* | 5% | 73% | 35* | -8% | -3%
COC(=O)N1CCC2(CCCN(C(=O)Nc3ccccc3)C2)CC1 | . | . | . | . | 5% | -6%
Cc1oc2cc3oc(=O)cc(C)c3cc2c1C | 24 | 0% | 4% | 22* | -1% | -2%
CN(C)CCCN(C(=O)c1ccc2c(c1)CCCC2)c1nc2cc3c(cc2s1)OCO3 | -11 | 4% | 1% | -3 | -22% | 0%
C=CCc1ccccc1OCC(O)CN1CCN(c2ccccc2)CC1 (configuration not stated) | . | . | . | . | . | -3%
Cc1ccsc1/C=C(\C(=O)c1ccc(OC(C)C)cc1)c1nc2ccccc2o1 | + | 6% | -6% | 122* | 6% | -1%
SMILES | Shiga inhibitor | LmPK inhibitor | RE007 growth inh | Cycloheximide cs | FBPA Giardia inh | Tb PYK inh
Cc1ccc(NC(=O)C2CCN(S(=O)(=O)c3cccs3)CC2)cc1C | 23 | -1% | 17% | 1 | 0% | 1%
Oc1nc(Nc2ccccc2)sc1/C=C1\C=Nc2ccccc21 | 64* | -7% | 6% | 49* | -7% | 3%
O=S(=O)(Cc1noc(-c2ccccc2Cl)n1)c1ccccn1 | 72* | 2% | 6% | 41* | 0% | 0%
O=C(c1cc(F)ccc1F)C1CCCN(C(=O)CCN2CCCCO2)C1 (configuration not stated) | 23 | 0% | -1% | 17* | 0% | -1%
CN(C)c1ccc2c(-c3ccccc3)c3ccc(=[N+](C)C)cc-3oc2c1 | -2 | . | . | 12 | 28% | .
NC(=O)c1ccsc1NC(=O)c1cccs1 | . | . | 4% | . | . | 51%
O=C(Nc1ccc2c(c1)OCO2)c1cc2nc(C3CC3)cc(C(F)(F)F)n2n1 | 11 | 0% | 12% | 12* | -12% | 0%
CCCC(=O)Nc1ccc2c(c1)nc(CCNC(=O)c1ccccc1)n2C | -12 | 4% | 1% | -4 | 3% | 1%
Cn1c(SCC(=O)OC2CCCCC2)nnc1-c1ccco1 | 16 | -5% | 4% | 16* | -7% | -4%
CCOc1ccc(-c2nc3cc(NC(=O)COc4cccc(C)c4)ccc3o2)cc1 | . | . | . | . | . | -8%
O=C(c1cc2cc(Br)ccc2o1)N1CCCCC1 | 92* | -11% | -21% | 38* | -10% | -5%
COc1ccccc1C(=O)NCCC(=O)NC1CCC(C)CC1 (configuration not stated) | . | . | 14% | . | . | 27%
CN1CCN(c2ccc(NC(=O)c3ccc(Oc4ccccc4)cc3)cc2)CC1 | 31* | 10% | -19% | 10 | 4% | 0%
CCCS(=O)(=O)NC(=O)C1(C)CCN(C(=O)c2ccc(OC)cc2OC)C1 (configuration not stated) | . | . | 4% | . | . | -7%
Cc1ccc(O)c(NC(=O)CCSc2nc(-c3ccco3)cc(C(F)(F)F)n2)c1 | . | . | . | . | . | -9%
CCCCC(Nc1ncnc2ccccc12)C(=O)O (configuration not stated) | -10 | 0% | 10% | 5 | 0% | 10%
Cc1cc(NCc2ccccc2)nc2ccccc12 | 19 | 6% | -5% | 15 | 1% | -4%
O=C(CSc1ccc(-c2ccco2)nn1)Nc1ccc(F)cc1F | 33 | -5% | -2% | 0 | . | ?
O=C1/C(=C/c2cccs2)SC(=S)N1CC(=O)N1CCCCC1CCO (configuration not stated) | 18 | 0% | -14% | 15* | . | -11%
Cc1csc(NC(=O)Cc2c[nH]c3ccccc23)n1 | 72* | -2% | 25% | 27 | -8% | -8%
CSc1ccc(Cl)c(C(=O)Nc2nccs2)c1 | -4 | -1% | 11% | -5 | 0% | 11%
COc1ccco1 | -4 | . | . | -4 | 4% | .
COc1ccc(C(=O)NNC2=NS(=O)(=O)c3ccccc32)cc1OC | -6 | 1% | 11% | -3 | -26% | 3%
O=C(CNC(=O)c1ccccc1F)NCc1ccncc1 | . | . | -10% | . | . | -10%
O=C(N/N=C/c1ccc2c(c1)OCO2)c1ccc(NS(=O)(=O)c2cccs2)cc1 | 81* | -5% | 7% | 24* | 4% | -8%
CC(C)(C)c1ccc(-c2nc(C#N)c(NCc3ccncc3)o2)cc1 | 91* | 2% | -8% | 57* | -25% | 1%
O=S(=O)(Nc1ccn(-c2ccccc2)n1)c1ccc(Br)cc1 | 42 | -2% | 6% | 16* | -4% | -23%
